The values that follow come from PubChem BioAssay AID504843 (Broad Institute, 2011).

Hit rate of the full screen: of about 1,200 compounds, about 360 (30%) were called active. The rule behind the calls is not given here. The list is a sample of the results. Measured potencies and affinities stand elsewhere.

This assay in a line: bacterial growth inhibition, dose response, counter-screen, BacTiter-Glo luminescence, cherry-picked samples (AID 504843).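 Note: growth measured after 8 h incubation at 30 °C.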 As to conditions: BacTiter-Glo ATP luminescence; series mostly up to 15 µM. On the technique in general: A counterscreen serves to expose hits that act by an unwanted route or on another target.
Turning to `CC(/C=N/NC(=O)c1nnn(-c2nonc2N)c1C(C)C)=C\c1ccccc1`, the outcome was inactive.

On to `CN1CCN(CCC(=O)Nc2ccc(OCc3ccccc3)cc2)CC1`, for which the molecule was classed as inactive.

For the molecule `CCOc1ccc(NC(C(=O)Nc2cccc(C(C)=O)c2)c2ccccc2)cc1` (stereo not drawn), the result was inactive.

Turning to `CCn1c(SCC(=O)Nc2ccc(OC)cc2)nc2c1c(=O)n(C)c(=O)n2C`, the outcome was inactive.

Turning to `CC(C)(C)NC(=O)NC(=O)CSc1ccc(S(=O)(=O)N2CCOCC2)cn1`, the molecule was classed as inactive.

For `CN(c1ccccc1C(=O)Nc1ccc(S(=O)(=O)N2CCOCC2)cc1)S(C)(=O)=O`, the result was inactive.

On to `Cc1nc(SCc2nc3ccccc3[nH]2)c2oc3ccccc3c2n1`, for which the result was inactive.

Turning to `COc1ccc([N+](=O)[O-])cc1/C=N/NC(=O)Cc1ccccc1`, the result was inactive.

`O=c1/c(=C/c2ccc(O)c([N+](=O)[O-])c2)sc2nc3ccccc3n12`: the call was inactive.

`CC(SCC(=O)Nc1ccc(F)cc1)c1nc2ccccc2c(=O)[nH]1` (stereo not drawn): the result was inactive.

On to `Cc1nc2c(=O)n(-c3cccc(C(F)(F)F)c3)nc(C)c2s1`, for which the call was inactive.

Turning to `CCN1CCCC1CNC(=O)C(=O)NC(C)C` (stereo not drawn), the call was inactive.

As to `CCN1CCCC1CNCc1cccc(OC)c1OCc1ccc(F)cc1` (stereo not drawn), the call was inactive.

For `O=C(O)c1sccc1OCc1ccccc1`, the result was inactive.

In the case of `O=C(CCC1CCCCC1)NCCN1CCOCC1`, the molecule was classed as inactive.

In the case of `CCOc1ccc(Br)cc1CNCCN1CCOCC1`, the molecule was classed as inactive.

Turning to `COc1ccc(N=Cc2nc(-c3ccccc3)oc2OC(=O)c2ccccc2)cc1`, the molecule was called inactive.

In the case of `CCNc1nc(OC)nc(Oc2ccc(=O)n(-c3ccccc3)n2)n1`, the outcome was inactive.

In the case of `Clc1ccc(-c2csc(-c3cccnc3)n2)s1`, the result was inactive.

For `Nc1nc2ccc([N+](=O)[O-])c(N)c2s1`, the result was inactive.

Regarding `CCSC(=O)NC12CC3CC(CC(C3)C1)C2`, the molecule was called inactive.

Consider `O=C(CSc1nc2ccccc2c(=O)n1CCCN1CCOCC1)Nc1ccc2c(c1)OCO2`, for which the molecule was called inactive.

With `O=C(O)c1ccccc1-c1nc2ccccc2c(=O)n1O`, the molecule was classed as inactive.

On to `CN(C(=O)COC(=O)CNC(=O)C12CC3CC(CC(C3)C1)C2)C1CCS(=O)(=O)C1` (stereo not drawn), for which the molecule was classed as inactive.

Take `N#CC1=C2SCC(O)(c3ccccc3)N2C(=O)CC1c1ccccc1F` (stereo not drawn): the result was inactive.

Regarding `COc1cc2c(cc1OC)C(c1cccc(F)c1)CC(=O)N2` (stereo not drawn), the call was inactive.

Consider `COc1ccc(C2CC(=O)Nc3n[nH]c(-c4ccccc4)c32)cc1OC` (stereo not drawn), for which the outcome was inactive.

In the case of `Cc1csc(N2CCCC2c2nc3cc(C(F)(F)F)ccc3n2CCOCCO)n1` (stereo not drawn), the outcome was inactive.

Consider `CN1C2CCC1CC(NS(=O)(=O)c1cc(Cl)c(Cl)cc1Cl)C2` (stereo not drawn), for which the molecule was classed as inactive.

For the molecule `CN(C)c1ccc(C(=O)n2nnc3ccccc32)cc1`, the call was inactive.

As for `CC(C)(C)c1ccc(C(=O)O)c(C(=O)c2ccc(C(=O)O)cc2)c1`, the molecule was classed as inactive.

On to `Nc1nnc(-c2cn(-c3ccccc3)nc2-c2ccc(Cl)cc2)o1`, for which the outcome was inactive.

With `Cc1cccc(CNC(=O)C2CCCN(c3nn4c(=O)cc(C)nc4s3)C2)c1` (stereo not drawn), the molecule was called inactive.

With `COc1ccc(CNC(=O)Cn2nnc(-c3ccc(NC(=O)C4CCCCC4)cc3)n2)cc1`, the molecule was called inactive.

In the case of `CCc1ccc(NS(=O)(=O)c2ccc3[nH]cc(C(=O)N4CCCCC4)c(=O)c3c2)cc1`, the result was inactive.

As to `C/C(=N\NC(=O)c1cccc(O)c1)c1cccc(NC(=O)c2ccc(F)cc2)c1`, the outcome was inactive.

Turning to `CCOC(=O)CNS(=O)(=O)Cc1ccccc1`, the call was inactive.

Take `CC(=O)NCC(=O)OCC(=O)c1ccc(C)cc1`: the outcome was inactive.

Consider `CCCCCn1c(CNC(=O)c2cccs2)nc2ccccc21`, for which the outcome was inactive.

In the case of `Cc1cccc(NC(=S)NC(C)CCc2ccccc2)c1` (stereo not drawn), the call was inactive.

Take `CCOC(=O)c1c2c3c(c(Cl)ccc3[nH]c1=O)C(=O)c1ccccc1-2`: the result was inactive.

In the case of `CCc1ccccc1NC(=O)CSc1nnc(-c2ccco2)n1N`, the call was inactive.

As to `Cc1ccc(S(=O)(=O)Nc2ccnc(-c3cccnc3)n2)cc1`, the molecule was called inactive.

For `Clc1ccccc1-c1ccc2ncnc(NCc3cccnc3)c2c1`, the molecule was called inactive.

`Cc1ccc(/C=N/NC(=O)c2ccc(Cn3cc([N+](=O)[O-])cn3)o2)cc1`: the molecule was classed as inactive.

Consider `CC(C)(C)OC(=O)N[C@@H](Cc1ccccc1)[C@H](O)c1ccco1`, for which the result was inactive.

For `CCCc1cc(=O)oc2cc(OCC(=O)N(C)C)c(Cl)cc12`, the outcome was inactive.

On to `COc1ccc(C(CNC(=O)c2cc(SC)ccc2Cl)N(C)C)cc1` (stereo not drawn), for which the result was inactive.

For `O=C(NC(=S)NNC(=O)c1ccccc1O)c1ccccc1`, the call was inactive.

As for `O=C(c1ccco1)N1CCN(C(=O)c2ccc(CS(=O)c3ccc(F)cc3)o2)CC1` (stereo not drawn), the call was inactive.

With `CCC(=NCCc1ccc(OC)c(OC)c1)C1=C(O)CC(C)(C)CC1=O`, the molecule was called inactive.

Take `COCCNC(=O)c1c[nH]c2ccc(S(=O)(=O)N3CCc4ccccc43)cc2c1=O`: the molecule was called inactive.

For `COc1cc(OC)cc(C(=O)NC2CC(C)(C)NC(C)(C)C2)c1`, the molecule was classed as inactive.

With `CC(=O)c1cc(CN2CCCCC2)cc(OC(C)C)c1`, the molecule was classed as inactive.

As to `CCc1cc2c(=O)n(C(C)C(=O)OC3CCCCC3)cnc2s1` (stereo not drawn), the result was inactive.

On to `O=C(Nc1cc(N2CCOCC2)ncn1)c1ccccc1`, for which the result was inactive.

With `COc1ccccc1N1C(=NC(=O)CCc2ccccc2)SC2CS(=O)(=O)CC21` (stereo not drawn), the molecule was classed as inactive.

For `CCCn1c2c(c(=N)c3c1CCC3)CCCC2`, the result was inactive.

Consider `CC(=O)c1ccc(NC(=O)C2CCCN2S(=O)(=O)c2cccc3cccnc23)cc1` (stereo not drawn), for which the outcome was inactive.

Turning to `CC(C)(C#N)NC(=O)C1CCCN1S(=O)(=O)c1ccc2ccccc2c1` (stereo not drawn), the molecule was classed as inactive.

For the molecule `Cc1ccc(S(=O)(=O)NC(C)(C)CSc2nnc(Nc3ccccc3)s2)cc1`, the outcome was inactive.

In the case of `O=C(CN1CCCCC1)Nc1cc(Cl)ccc1Cl`, the result was inactive.

`Cc1ccc(NC(=O)CN2CCN(c3ccccn3)CC2)c(Cl)c1`: the result was inactive.

On to `CCC1Nc2ncnc(N3CCOCC3)c2N(Cc2ccc(Cl)cc2)C1=O` (stereo not drawn), for which the molecule was classed as inactive.

Consider `O=C(Nc1cccnc1Cl)c1noc2c1CCc1ccccc1-2`, for which the result was inactive.

On to `CC1=C(C#N)C(c2cn(-c3ccccc3)nc2-c2cccs2)C(C#N)=C(C)N1`, for which the molecule was classed as inactive.

Take `CC(=O)Nc1cccc(-c2csc(Nc3cc(C)ccn3)n2)c1`: the result was inactive.

Consider `O=C(O)c1ccc(NC2=C(N3CCOCC3)C(=O)c3ccccc3C2=O)cc1`, for which the outcome was inactive.

Consider `COC(=O)COc1cccc(NC(=O)c2cccc(C)c2)c1`, for which the result was inactive.

Regarding `Cc1cccc(OCC(O)Cn2c(=N)n(CCN3CCOCC3)c3ccccc32)c1` (stereo not drawn), the call was inactive.

In the case of `CCCNC(=O)c1cc(C)no1`, the result was inactive.

Turning to `COc1ccc(/C(C)=N/NC(=O)CNC(=O)c2ccncc2)c(OC)c1`, the call was inactive.

As to `CCCCc1ccc(N=N/C(C(=O)Nc2ccc(NC(C)=O)cc2OC)=C(/C)O)cc1`, the outcome was inactive.
